{"source": "the supplement of paper PMC11006884", "note": "Targets with a hit are over-represented here; the source holds about 6,500 in all. About 2% of all pairs of compound and target were hits. A number with no mark means an inactive call."}
{"compound": "COC(=O)C#Cc1ccccc1 [methyl 3-phenylpropiolate]", "test": "log2 ratio of iodoacetamide-alkyne labeling of the cysteine site, DMSO over compound (competition); higher = stronger covalent engagement of the cysteine by the compound, active = 1 or more", "details": "500 µM; treatment time 1 h; system: HEK293T cell lysate", "how_it_was_run": "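Three replicates, each with duplicate channels, were prepared from HEK293T lysate (2 mg/mL) treated with vehicle or electrophile at 500 µM for 1 h at ambient temperature. Iodoacetamide alkyne was then applied for 1 h, and samples were clicked to sCIP-TMT reagents, pooled, trypsin-digested overnight at 37 °C, enriched on streptavidin, acid-eluted and analysed on Orbitrap Eclipse LC-MS/MS with FAIMS, with FragPipe quantification. The log2 competition ratio per cysteine is the mean control-channel divided by the mean compound-channel reporter intensity. Cysteines quantified in only one replicate were left out.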"}
{"target": "TLN1 C2161 (UniProt Q9Y490)", "log2 ratio of iodoacetamide-alkyne labeling": -0.0698}
{"target": "UniProt Q9BYG3_C237", "log2 ratio of iodoacetamide-alkyne labeling": 0.515}
{"target": "DDX56 C286 (UniProt Q9NY93)", "log2 ratio of iodoacetamide-alkyne labeling": 0.51}
{"target": "SRP68 C247 (UniProt Q9UHB9)", "log2 ratio of iodoacetamide-alkyne labeling": 0.197}
{"target": "NFU1 C213 (UniProt Q9UMS0)", "log2 ratio of iodoacetamide-alkyne labeling": 0.895}
{"target": "CARS2 C526 (UniProt Q9HA77)", "log2 ratio of iodoacetamide-alkyne labeling": 0.206}
{"target": "ACTR6 C339 (UniProt Q9GZN1)", "sequence (Q9GZN1 whole entry, looked up)": "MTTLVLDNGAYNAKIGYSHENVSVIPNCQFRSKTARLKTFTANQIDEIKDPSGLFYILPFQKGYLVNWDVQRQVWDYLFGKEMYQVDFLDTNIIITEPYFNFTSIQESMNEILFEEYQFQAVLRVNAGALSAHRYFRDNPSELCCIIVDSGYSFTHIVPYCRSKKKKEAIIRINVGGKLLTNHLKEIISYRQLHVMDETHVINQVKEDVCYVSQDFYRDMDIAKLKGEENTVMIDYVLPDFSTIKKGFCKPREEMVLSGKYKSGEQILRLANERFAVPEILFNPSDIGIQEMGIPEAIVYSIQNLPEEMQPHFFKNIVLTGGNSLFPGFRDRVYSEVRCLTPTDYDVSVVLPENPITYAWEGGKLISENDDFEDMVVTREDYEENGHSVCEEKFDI", "log2 ratio of iodoacetamide-alkyne labeling": 0.248}
{"target": "POLDIP2 C143 (UniProt Q9Y2S7)", "log2 ratio of iodoacetamide-alkyne labeling": 0.786}
{"target": "HEG1 C1360 (UniProt Q9ULI3)", "log2 ratio of iodoacetamide-alkyne labeling": "1.36 (active)"}
{"target": "FHOD1 C31 (UniProt Q9Y613)", "sequence (Q9Y613 whole entry, looked up)": "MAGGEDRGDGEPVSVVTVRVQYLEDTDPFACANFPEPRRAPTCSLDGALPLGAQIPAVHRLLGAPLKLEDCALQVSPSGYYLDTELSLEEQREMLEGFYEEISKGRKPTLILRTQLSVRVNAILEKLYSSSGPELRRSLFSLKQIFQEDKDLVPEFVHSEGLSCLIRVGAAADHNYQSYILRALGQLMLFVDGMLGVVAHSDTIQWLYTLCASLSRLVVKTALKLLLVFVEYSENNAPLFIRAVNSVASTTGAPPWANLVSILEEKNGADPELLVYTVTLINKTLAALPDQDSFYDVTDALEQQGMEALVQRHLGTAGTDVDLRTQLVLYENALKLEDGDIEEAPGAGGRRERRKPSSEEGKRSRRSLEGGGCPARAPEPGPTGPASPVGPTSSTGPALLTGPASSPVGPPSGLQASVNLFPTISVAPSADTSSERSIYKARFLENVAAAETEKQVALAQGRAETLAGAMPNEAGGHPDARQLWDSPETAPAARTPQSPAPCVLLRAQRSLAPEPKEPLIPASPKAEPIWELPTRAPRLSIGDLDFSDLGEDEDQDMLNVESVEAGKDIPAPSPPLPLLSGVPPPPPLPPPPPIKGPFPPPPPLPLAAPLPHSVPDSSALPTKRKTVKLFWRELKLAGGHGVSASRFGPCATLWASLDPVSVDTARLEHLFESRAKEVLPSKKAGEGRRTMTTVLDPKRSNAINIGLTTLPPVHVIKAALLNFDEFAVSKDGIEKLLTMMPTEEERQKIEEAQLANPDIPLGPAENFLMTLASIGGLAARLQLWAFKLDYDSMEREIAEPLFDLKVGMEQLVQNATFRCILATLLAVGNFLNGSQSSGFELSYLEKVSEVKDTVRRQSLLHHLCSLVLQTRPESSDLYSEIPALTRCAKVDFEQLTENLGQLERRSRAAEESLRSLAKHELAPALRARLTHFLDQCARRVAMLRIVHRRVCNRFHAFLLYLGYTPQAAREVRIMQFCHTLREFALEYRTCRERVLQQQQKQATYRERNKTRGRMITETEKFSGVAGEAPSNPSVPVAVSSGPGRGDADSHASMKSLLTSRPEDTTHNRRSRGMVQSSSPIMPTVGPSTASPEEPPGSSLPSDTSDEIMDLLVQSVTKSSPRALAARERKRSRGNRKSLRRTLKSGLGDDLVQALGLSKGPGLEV", "log2 ratio of iodoacetamide-alkyne labeling": 0.248}
{"target": "MYO6 C1236 (UniProt Q9UM54)", "sequence (Q9UM54 whole entry, looked up)": "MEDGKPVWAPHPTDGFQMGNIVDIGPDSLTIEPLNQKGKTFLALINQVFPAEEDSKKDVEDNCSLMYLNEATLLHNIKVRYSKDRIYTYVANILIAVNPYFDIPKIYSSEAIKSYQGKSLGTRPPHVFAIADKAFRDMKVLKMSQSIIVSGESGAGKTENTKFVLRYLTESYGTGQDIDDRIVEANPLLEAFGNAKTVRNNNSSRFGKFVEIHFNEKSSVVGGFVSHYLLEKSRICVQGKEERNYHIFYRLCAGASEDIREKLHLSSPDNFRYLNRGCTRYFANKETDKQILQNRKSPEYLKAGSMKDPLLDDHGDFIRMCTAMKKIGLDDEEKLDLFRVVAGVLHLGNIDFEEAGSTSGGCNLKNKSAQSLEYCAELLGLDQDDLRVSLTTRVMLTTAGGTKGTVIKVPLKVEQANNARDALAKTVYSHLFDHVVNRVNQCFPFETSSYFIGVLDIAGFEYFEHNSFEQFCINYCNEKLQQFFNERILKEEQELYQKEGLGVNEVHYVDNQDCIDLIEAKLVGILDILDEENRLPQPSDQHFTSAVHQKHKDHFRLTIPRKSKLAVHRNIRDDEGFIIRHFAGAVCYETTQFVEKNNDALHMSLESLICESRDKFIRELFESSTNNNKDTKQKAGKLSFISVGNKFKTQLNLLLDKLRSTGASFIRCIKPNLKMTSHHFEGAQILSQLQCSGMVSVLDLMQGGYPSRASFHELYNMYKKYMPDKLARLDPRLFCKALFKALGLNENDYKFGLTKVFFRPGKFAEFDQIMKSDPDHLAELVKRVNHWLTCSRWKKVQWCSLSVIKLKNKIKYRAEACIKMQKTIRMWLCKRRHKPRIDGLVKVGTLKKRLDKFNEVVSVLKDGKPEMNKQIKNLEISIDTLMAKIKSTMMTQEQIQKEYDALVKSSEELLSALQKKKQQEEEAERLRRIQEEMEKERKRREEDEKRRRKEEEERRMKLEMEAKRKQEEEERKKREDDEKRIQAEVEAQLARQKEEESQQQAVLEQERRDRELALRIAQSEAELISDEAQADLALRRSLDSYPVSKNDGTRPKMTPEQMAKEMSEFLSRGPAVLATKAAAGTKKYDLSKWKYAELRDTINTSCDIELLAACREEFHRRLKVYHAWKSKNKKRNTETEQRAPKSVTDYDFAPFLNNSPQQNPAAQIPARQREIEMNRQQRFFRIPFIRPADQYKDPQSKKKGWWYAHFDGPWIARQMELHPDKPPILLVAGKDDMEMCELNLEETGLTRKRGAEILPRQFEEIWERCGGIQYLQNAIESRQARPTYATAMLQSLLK", "log2 ratio of iodoacetamide-alkyne labeling": 0.0604}
{"target": "UBQLN4 C29 (UniProt Q9NRR5)", "log2 ratio of iodoacetamide-alkyne labeling": "1.12 (active)"}
{"target": "SMC4 C190 (UniProt Q9NTJ3)", "sequence (Q9NTJ3 whole entry, looked up)": "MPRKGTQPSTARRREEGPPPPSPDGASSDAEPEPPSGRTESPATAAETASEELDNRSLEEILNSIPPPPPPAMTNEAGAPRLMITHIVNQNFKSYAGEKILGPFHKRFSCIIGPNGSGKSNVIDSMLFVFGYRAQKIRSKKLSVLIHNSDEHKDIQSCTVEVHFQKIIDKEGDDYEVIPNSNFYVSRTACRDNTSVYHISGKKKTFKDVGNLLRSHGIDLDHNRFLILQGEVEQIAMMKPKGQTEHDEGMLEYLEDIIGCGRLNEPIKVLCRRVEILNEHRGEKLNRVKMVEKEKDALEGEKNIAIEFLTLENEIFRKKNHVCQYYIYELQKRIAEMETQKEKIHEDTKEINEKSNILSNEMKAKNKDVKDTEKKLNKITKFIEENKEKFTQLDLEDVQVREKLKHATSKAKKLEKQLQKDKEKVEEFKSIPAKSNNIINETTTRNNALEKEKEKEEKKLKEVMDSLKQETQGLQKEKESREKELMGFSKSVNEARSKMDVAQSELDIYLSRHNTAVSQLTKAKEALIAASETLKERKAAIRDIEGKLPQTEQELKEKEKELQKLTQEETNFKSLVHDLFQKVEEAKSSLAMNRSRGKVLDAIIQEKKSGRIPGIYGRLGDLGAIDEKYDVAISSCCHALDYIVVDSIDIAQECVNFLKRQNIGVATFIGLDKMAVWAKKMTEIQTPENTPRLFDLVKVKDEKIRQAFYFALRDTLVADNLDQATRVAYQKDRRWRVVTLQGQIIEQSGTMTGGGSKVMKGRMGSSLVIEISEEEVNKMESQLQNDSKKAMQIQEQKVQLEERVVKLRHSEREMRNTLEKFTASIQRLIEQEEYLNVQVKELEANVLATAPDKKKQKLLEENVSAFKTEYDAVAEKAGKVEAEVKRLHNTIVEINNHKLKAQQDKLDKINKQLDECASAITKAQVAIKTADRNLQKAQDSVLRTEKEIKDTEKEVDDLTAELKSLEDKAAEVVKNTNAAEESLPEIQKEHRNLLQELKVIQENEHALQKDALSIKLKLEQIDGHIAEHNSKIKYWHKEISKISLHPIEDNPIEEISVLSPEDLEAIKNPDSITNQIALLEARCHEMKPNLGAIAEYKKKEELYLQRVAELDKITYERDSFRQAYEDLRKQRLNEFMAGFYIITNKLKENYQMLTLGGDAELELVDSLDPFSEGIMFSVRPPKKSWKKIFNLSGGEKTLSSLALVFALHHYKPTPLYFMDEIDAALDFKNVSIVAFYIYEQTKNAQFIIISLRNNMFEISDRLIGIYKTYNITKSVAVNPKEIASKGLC", "log2 ratio of iodoacetamide-alkyne labeling": 0.109}
{"target": "TELO2 C367 (UniProt Q9Y4R8)", "sequence (Q9Y4R8 whole entry, looked up)": "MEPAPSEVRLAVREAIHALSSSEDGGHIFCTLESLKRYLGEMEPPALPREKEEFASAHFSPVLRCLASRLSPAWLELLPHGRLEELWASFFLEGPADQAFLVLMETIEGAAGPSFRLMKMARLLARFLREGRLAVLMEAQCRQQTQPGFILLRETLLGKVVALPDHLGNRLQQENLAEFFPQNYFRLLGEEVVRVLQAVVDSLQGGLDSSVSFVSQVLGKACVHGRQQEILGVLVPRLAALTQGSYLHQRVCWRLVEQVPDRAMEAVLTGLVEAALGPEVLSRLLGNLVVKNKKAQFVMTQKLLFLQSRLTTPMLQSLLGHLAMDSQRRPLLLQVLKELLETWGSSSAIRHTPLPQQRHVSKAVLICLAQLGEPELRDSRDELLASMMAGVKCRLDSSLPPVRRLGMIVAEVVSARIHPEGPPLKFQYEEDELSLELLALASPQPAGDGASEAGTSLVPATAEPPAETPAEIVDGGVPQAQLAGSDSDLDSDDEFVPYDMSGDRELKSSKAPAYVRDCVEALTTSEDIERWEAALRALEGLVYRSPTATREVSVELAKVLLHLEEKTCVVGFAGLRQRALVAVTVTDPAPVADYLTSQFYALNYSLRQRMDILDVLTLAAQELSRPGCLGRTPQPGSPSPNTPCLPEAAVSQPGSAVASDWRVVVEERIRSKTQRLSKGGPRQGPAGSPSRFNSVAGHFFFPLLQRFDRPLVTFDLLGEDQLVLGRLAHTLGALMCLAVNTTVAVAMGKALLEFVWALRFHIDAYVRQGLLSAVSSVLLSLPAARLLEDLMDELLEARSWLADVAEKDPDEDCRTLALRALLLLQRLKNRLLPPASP", "log2 ratio of iodoacetamide-alkyne labeling": 0.0485}
{"target": "PNO1 C64 (UniProt Q9NRX1)", "log2 ratio of iodoacetamide-alkyne labeling": 0.367}
{"target": "ALG5 C194 (UniProt Q9Y673)", "log2 ratio of iodoacetamide-alkyne labeling": 0.233}
{"target": "IARS2 C91 (UniProt Q9NSE4)", "log2 ratio of iodoacetamide-alkyne labeling": 0.81}
